Most compounds without a hit are left out; they make up all but 15% or so of the library.
RORg inh = ROR gamma (mouse) transcription inhibition; P51450; Drosophila S2 Gal4-RORgamma UAS-luciferase reporter, 20 h; Potency, µM (top dose mostly 53.6 µM), inactives show top-dose activity change, negative = inhibition, hits mostly inhibitors; 5.4% of 310,000 active; AID 2551; further: nearly all actives have a fitted effect of over 60% in size
Target sequence (P51450 whole entry, looked up, the tested form may be a part): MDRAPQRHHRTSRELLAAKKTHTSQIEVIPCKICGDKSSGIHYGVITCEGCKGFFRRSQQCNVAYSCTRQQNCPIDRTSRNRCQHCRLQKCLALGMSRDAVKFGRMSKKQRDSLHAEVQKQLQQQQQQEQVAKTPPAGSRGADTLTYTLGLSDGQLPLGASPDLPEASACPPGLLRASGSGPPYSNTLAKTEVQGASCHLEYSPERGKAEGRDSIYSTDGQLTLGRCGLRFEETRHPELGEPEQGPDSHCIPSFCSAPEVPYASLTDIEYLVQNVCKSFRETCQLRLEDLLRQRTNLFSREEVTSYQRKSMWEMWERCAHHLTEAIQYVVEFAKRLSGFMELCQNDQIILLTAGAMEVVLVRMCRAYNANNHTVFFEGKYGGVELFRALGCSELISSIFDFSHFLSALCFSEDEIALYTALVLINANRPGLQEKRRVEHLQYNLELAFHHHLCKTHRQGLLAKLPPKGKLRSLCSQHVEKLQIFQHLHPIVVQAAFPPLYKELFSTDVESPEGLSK
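Stably transfected Drosophila Schneider cells are the test system, with ROR gamma fused to Gal4 and luciferase under UAS control; luminescence is read after 20 hr of 700 uM copper sulfate induction at ambient temperature.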
TDP1 cell noCPT = qHTS for Inhibitors of human tyrosyl-DNA phosphodiesterase 1 (TDP1): qHTS in cells in absence of CPT; DT40 Tdp1-/- hTDP1 cells, no CPT, ATP luminescence, 48 h; Potency, µM (top dose mostly 46.2 µM), without a hit: top-dose activity change, negative = growth inhibition, actives largely listed as inhibitors; 15% of 420,000 active; further: nearly all actives have a fitted effect of over 55% in size
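DT40 Tdp1-/-;hTDP1 cells, no CPT (DMSO vehicle only), 400 cells/well; compounds pin-transferred; ≥48 hr, 37 °C; CellTiter-Glo 30 min RT dark, luminescence read.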
DT40 TDP1 CPT = growth inhibition of DT40 Tdp1-/-;hTDP1 cells with camptothecin (screen for TDP1 inhibitors). chicken DT40 Tdp1-/-;hTDP1 cells + 20 nM CPT, ATP luminescence, 48 h. 12% of 420,000 active. Potency, µM (series often up to 46.2 µM), for inactives: at the top dose activity change, negative = growth inhibition, actives largely listed as inhibitors. AID 686979; further: nearly all actives have a fitted effect of over 55% in size
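Chicken DT40 Tdp1-/- cells stably complemented with human TDP1 were seeded at 400 cells/well in medium containing 20 nM camptothecin, exposed to pin-transferred compounds, and grown at 37 °C for at least 48 hr. Viability was read as ATP luminescence.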
ELG1 DNA repair = ELG1-dependent DNA repair inhibition; HEK293T ELG1-luciferase reporter, luminescence, 16 h; DNA damage induced by 5-fluorouridine; Potency, µM (top dose mostly 46.1 µM), without a hit: at the highest dose activity change, negative = inhibition, usual class: inhibitors; 2.3% of 330,000 active; AID 504467; further: nearly all actives have a fitted effect of over 55% in size
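Reporter activity after DNA damage by 5-fluorouridine is monitored. Compound-treated cells incubate 16 hr at 37 °C, then ONE-Glo is added for 30 min before luminescence reading.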
ALOX12 inh = ALOX12 (human) lipoxygenase inhibition | P18054 | purified 12hLO, xylenol orange hydroperoxide absorbance | Potency, µM (series often up to 108 µM), for inactives: top-dose activity change, negative = inhibition, actives largely listed as inhibitors | 1.1% of 580,000 active | AID 1671190
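Purified human 12hLO at 150 nM in 25 mM Hepes, 0.01% Triton X-100, pH 7.0, preincubated 15 min at room temperature with compound. Reaction started with 40 uM arachidonic acid, 30 min at room temperature. Hydroperoxide measured by Fe-xylenol orange, 573/405 nm absorbance ratio.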
Gal4-VP16 FLuc = Gal4-VP16 reporter inhibition counter-screen; Drosophila S2 Gal4-VP16 UAS-luciferase, luminescence, 20 h; Potency, µM (doses to about 53.6 µM), for inactives: at the top dose activity, negative = inhibition, usual class: inhibitors; 3.5% of 310,000 active; AID 2546;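 further: Gal4-VP16 expression switched on by copper sulfate through the metallothionein promoter; nearly all actives have a fitted effect of over 50% in size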
* = called active by the depositor; i = inactive; ? = inconclusive; nt = no result shown; [ ] = remark or other dose. The call rests on the fitted dose curve; in most records, active means well fitted curve in the direction sought with a large enough effect; inconclusive means small, poorly fitted or top-dose-only effect, or another doubt; inactive means no such curve, though single readings can be large; an effect the other way counts as inactive or inconclusive. On the % scale 0 is the no-effect control and ±100 the full control effect; potency means the concentration at half of the fitted maximal effect.

SMILES | RORg inh | TDP1 cell noCPT | DT40 TDP1 CPT | ELG1 DNA repair | ALOX12 inh | Gal4-VP16 FLuc
CCOC(=O)c1c(NC(=O)C2=C(C)NC(=S)NC2c2ccc(CC)cc2)sc(C)c1C (configuration not stated) | 3.5µM* | nt | nt | 6.5µM* | nt | 7.9µM*
C=CC[C@H](CC(=O)N(CCO)Cc1ccccc1)C(=O)N[C@H](C)COC(=O)[C@@H](CC=C)CC(=O)OC(C)(C)C | nt | 18µM* | ? | ? | 0% | nt
Cc1ccc2c(=O)cc(C(=O)Nc3cccc(Cl)c3)oc2c1C | nt | nt | nt | nt | 1% | nt
Cn1c(NCc2ccccc2)nc2cc(-c3cccc(C(F)(F)F)c3)sc2c1=O | nt | 18µM* | ? | nt | 14% | nt
C=CCN([C@@H](CC(C)C)C(=O)OC)S(=O)(=O)N(CC=C)[C@@H](CC(C)C)C(=O)OC | nt | 18µM* | ? | 18% | 2% | nt
Cc1ccc2oc(=O)cc(CN3CCN(C/C=C/c4ccccc4)CC3)c2c1 | -18% | 16µM* | ? | -16% | 163% | -2%
O/N=c1/oc2cc3occ(-c4ccc(F)cc4)c3cc2c2c1CCC2 | nt | nt | nt | nt | -24% | nt
CCCCNC(=S)N1CCN(c2ccccc2Cl)CC1 | 11µM* | -25% | -4% | -15% | -27% | 16%
COc1cc2c(cc1OC)CN(CC(=O)Nc1ccc(Cl)cc1Cl)CC2 | 4% | 21µM* | 21µM* | ? | 0% | 1%
CCCCCCn1c(=O)n2n(c1=O)[C@@H]1CN(S(=O)(=O)c3ccc(C)cc3)C[C@]1(O)[C@@H](OC(=O)NCC1CCCCC1)C2 | nt | 16µM* | ? | nt | -28% | nt
COc1ccc(NC(=O)CC2C(=O)N(c3cccc(OC)c3)C(=O)N2CCc2cccs2)cc1 (configuration not stated) | nt | 21µM* | ? | nt | 8% | nt
COc1ccccc1N1CCN(C(=O)c2cc(-c3ccc(C)cc3)on2)CC1 | -36% | ? | ? | ? | -9% | -5%
O=C(Nc1cccc2ncccc12)c1cccnc1 | -20% | -22% | -11% | 10% | 137% | 10%[0.365 µM]
Cc1ccc(CNC(=O)c2csc(Nc3ccccc3C)n2)cc1 | nt | nt | nt | nt | -18% | nt
CCCn1c2ccccc2c2cnn(CC(=O)NCCN(CC)CC)c(=O)c21 | 27% | ? | -20% | 11% | 0% | 3%
C=CCNC(=S)NC(=O)c1oc2ccccc2c1C | 6.3µM* | -14% | -7% | ? | -22% | ?
COc1ccc(-c2nc(CSc3nc4ncccc4[nH]3)c(C)o2)cc1OC | nt | 21µM* | ? | nt | 1% | nt
O=C(c1cccnc1OC1CCN(C(=O)C2CC2)C1)N1CCCCC1 (configuration not stated) | nt | nt | nt | nt | 18% | nt
O=C(N/N=C/c1ccc[nH]1)c1ccccc1[N+](=O)[O-] | ? | -10% | -4% | 3% | 0% | -88%
CCOC(=O)C1(C)/C(=N/Nc2ccccc2)C(=O)C(=O)N1c1ccccc1 (configuration not stated) | -12% | -13% | -18% | 3% | ? | -5%
CCOC(=O)C1C(=O)C=C(c2ccc(C)cc2)CC1c1cccs1 (configuration not stated) | nt | nt | nt | nt | -18% | nt
O=C(COc1ccc2oc3c(c2c1)CCCC3)Nc1cccc(Br)c1 | nt | 21µM* | ? | nt | -13% | nt
C=C(Cl)CN1CCN(Cc2ccccn2)CC1 | nt | nt | nt | nt | -3% | nt
COc1ccc(/C=C(/C#N)c2nc(-c3ccc(Br)cc3)cs2)cc1 | nt | 23µM* | ? | nt | -18% | nt
CCc1ccc2oc(C(=O)NCC(c3ccc(C)o3)N3CCC(C)CC3)cc(=O)c2c1 (configuration not stated) | nt | nt | nt | nt | -23% | nt
SMILES | RORg inh | TDP1 cell noCPT | DT40 TDP1 CPT | ELG1 DNA repair | ALOX12 inh | Gal4-VP16 FLuc
COc1cccc(-c2n[nH]c(=S)n2Cc2ccco2)c1 | 16µM* | 20% | 1% | -1% | 18µM* | ?
O=C(NC1CCCC1)C(c1ccc(F)cc1)N(Cc1ccc(Cl)cc1)C(=O)CCl (configuration not stated) | -8% | 4.1µM* | 3.3µM* | 2% | ? | 2%
COc1ccc(C(=O)N2CCCCCC2c2nnc(-c3ccccc3)o2)cn1 (configuration not stated) | nt | nt | nt | nt | 10% | nt
C[C@H]1CN([C@@H](C)CO)C(=O)Cc2cc(NC(=O)CCC(F)(F)F)ccc2O[C@H]1CN(C)S(=O)(=O)c1ccc(Cl)cc1 | nt | ? | 5.2µM* | ? | ? | nt
O=C(Nc1ccc(O)c2c(=O)cc(-c3ccccc3Cl)oc12)c1cc(Cl)cc(Cl)c1 | 1% | nt | nt | nt | nt | -6%
Cc1ccc(NC(=O)c2cc(CC(C)C)nc3ccccc23)cc1 | 2% | ? | -6% | 21µM* | -4% | -5%
NC(=O)C1=C(c2ccccc2)c2ccccc2C1=O | nt | 5.2µM* | 2.9µM* | nt | ? | nt
O=S(Cc1ccc(Br)cc1)Cc1nnc(SCc2ccc(Cl)cc2)n1-c1ccccc1 (configuration not stated) | ? | 18µM* | 16µM* | ? | ? | -11%
CCOC(=O)OC(C)OC1=C(C(=O)Nc2ccccn2)N(C)S(=O)(=O)c2ccccc21 (configuration not stated) | -2%[10 µM] | 2.1µM* | ? | nt | nt | -4%
Cc1nc2ccccc2c(=O)n1-c1cccc(NC(=O)c2cccs2)c1 | nt | ? | ? | ? | 5% | nt
COc1ccc(COc2ccc(C#N)cc2Cl)cc1F | nt | nt | nt | nt | -13% | nt
CC1(C(=O)NS(=O)(=O)C2CC2)CCCN(C(=O)c2ccccc2OC(F)(F)F)C1 (configuration not stated) | nt | 9.2µM* | ? | nt | 4% | nt
COc1ccccc1NC(=O)Nc1nc(CC(=O)NC2CCCCCC2)cs1 | nt | nt | nt | nt | 17% | nt
CCCCN(CCCC)C(=O)C1CC(=O)OC12CCOC(C)(C)C2 (configuration not stated) | nt | nt | nt | nt | 16% | nt
CSc1ccccc1NC(=O)CC1CC2CCC1C2 (configuration not stated) | nt | nt | nt | nt | -28% | nt
CCCCN1C(C(=O)c2ccccc2)=C(OC(C)=O)c2ccccc2S1(=O)=O | nt | 4.6µM* | 5.2µM* | nt | ? | nt
COc1ccccc1-n1cnnc1SCC(=O)NC(C)c1cccc2ccccc12 (configuration not stated) | nt | nt | nt | nt | 2% | nt
COc1ccc(S(=O)(=O)N2CCN(C3CCN(Cc4ccccc4)CC3)CC2)cc1 | -1% | ? | -20% | -17% | -10% | -4%
Cc1ccc(NC(=O)c2ccc(C)cc2)cc1 | nt | -7% | 4% | ? | 4% | nt
COc1ccccc1CNC(=O)Cc1c(C)c2cc3c(C)coc3c(C)c2oc1=O | nt | 12µM* | 16µM* | nt | -23% | nt

Screening results deposited in PubChem BioAssay by National Center for Advancing Translational Sciences (NCATS).
